# Active and inactive are the calls of the source. Cut-off read from the data, not from the text of the source, unless noted: active = inhibition above about 80%; inactive = the rest.
# Legend:
# [1] = LFS_MB_P medulloblastoma growth inhibition, cell-based, chromothripsis tumors, cisplatin or BGB combos (AID 1671449); conditions: LFS_MB_P medulloblastoma cells;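 note: cells exposed for 96 hours; 0% = vehicle DMSO and 100% = killing by high DMSO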
# [2] = HDN33 neuroblastoma growth inhibition, cell-based, chromothripsis tumors, cisplatin or BGB combos (AID 1671450); conditions: HDN33 neuroblastoma cells, stronger effect = higher value;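 note: cells exposed to compound for four days; 0% = vehicle DMSO and 100% = cell killing by high DMSO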
# [3] = ICB984 medulloblastoma cell growth inhibition, synergistic combos for chromothripsis tumors, cisplatin or BGB combos (AID 1671451; call rule not given here;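 note: cells exposed for 96 hours before readout; 0% = vehicle DMSO and 100% = killing by high DMSO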); conditions: ICB984 medulloblastoma cells, drug combinations, stronger effect = higher value
# [4] = LFS_MB_1R medulloblastoma cell growth inhibition, synergistic combos for chromothripsis tumors, cisplatin or BGB combos (AID 1671452); conditions: LFS_MB_1R medulloblastoma cells, stronger effect = higher value;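 note: cells exposed for 96 hours before readout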
# [5] = HTB85 osteosarcoma cell growth inhibition, synergistic combos for chromothripsis tumors, BGB or cisplatin IC20 combos (AID 1671453); conditions: HTB85 osteosarcoma cells, drug combinations, stronger effect = higher value;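 note: cells exposed for 96 hours before readout; 0% = vehicle DMSO and 100% = high DMSO killing control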
# [6] = CRL2098 osteosarcoma cell growth inhibition, synergistic combos for chromothripsis tumors, BGB or cisplatin IC20 combos (AID 1671454); conditions: CRL2098 osteosarcoma cells, drug combinations, stronger effect = higher value;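 note: cells exposed for 96 h before readout; 0% = vehicle DMSO and 100% = killing by high DMSO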
# [7] = HD-MB03 medulloblastoma cell growth inhibition, synergistic combos for chromothripsis tumors, BGB or cisplatin IC20 combos (AID 1671455; in the data active = inhibition above about 83%;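 note: 0% = vehicle DMSO and 100% = high DMSO as cytotoxic control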); conditions: HD-MB03 medulloblastoma cells, stronger effect = higher value
# [8] = UWB1.289 ovarian carcinoma cell growth inhibition, synergistic combos for chromothripsis tumors, BGB or cisplatin combos (AID 1671456); conditions: UWB1.289 ovarian carcinoma cells, stronger effect = higher value;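 note: cells exposed to compound for four days; 0% = vehicle DMSO and 100% = killing by high DMSO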
# [9] = LFS_MB_2R medulloblastoma cell growth inhibition, synergistic combos for chromothripsis tumors, cisplatin combos (AID 1671457); conditions: LFS_MB_2R medulloblastoma cells, stronger effect = higher value;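 note: cells exposed to compound for four days before readout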
# [10] = MDA-MB-436 breast carcinoma cell growth inhibition, synergistic combos for chromothripsis tumors, BGB or cisplatin combos (AID 1671458; call rule not given here;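 note: cells exposed for 96 hours; 0% = vehicle DMSO and 100% = killing by high DMSO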); conditions: MDA-MB-436 breast carcinoma growth inhibition, drug combinations, stronger effect = higher value
# [11] = UWB1.289_BRCA1 ovarian cancer growth, cell-based, BGB or cisplatin combinations (AID 1671459); conditions: UWB1.289 BRCA1 ovarian carcinoma, drug combinations, stronger effect = higher value
# [12] = human astrocyte viability loss, single and combined drugs, cytotoxicity control for chromothriptic childhood tumor combination screen, cell-based, BGB or cisplatin IC20 combos (AID 1671460); conditions: Human astrocytes, drug combinations, stronger effect = higher value;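 note: cells exposed to compounds for 96 hours before viability readout; 0% = vehicle and 100% = killing control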
# [13] = growth inhibition of BT084 medulloblastoma cells, cell-based, ICGC_MB145, cisplatin and BGB IC40 combos (AID 1671461); conditions: drug combinations, stronger effect = higher value;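 note: cells exposed to drugs for 96 hours; 0% = vehicle DMSO and 100% = high DMSO full killing control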
# [14] = growth inhibition of RCMB18 medulloblastoma cells, cell-based, cisplatin and BGB IC40 combos (AID 1671462); conditions: stronger effect = higher value;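 note: cells exposed to compound for four days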
# [15] = growth inhibition of CRL1545 osteosarcoma cells, cell-based, cisplatin and BGB IC20 combos (AID 1671464); conditions: stronger effect = higher value;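 note: cells exposed to compound for 96 hours before readout; 0% = vehicle DMSO and 100% = high DMSO killing control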
# [16] = measured here: combination with BGB IC40, at 0.05 µM
# [17] = measured here: with BGB IC20 combination, at 0.5 µM
# [18] = measured here: with cisplatin IC20 combination, at 0.5 µM
# [19] = measured here: combination with cisplatin, at 0.5 µM
# [20] = measured here: combination with cisplatin, at 5 µM
compound,measurement,setting,value
NC(=O)c1cccc2cn(-c3ccc(C4CCCNC4)cc3)nc12 (stereo not drawn),inhibition,"[1]; at 0.5 µM, stronger effect = higher value",-22.2% (inactive)
same,inhibition,"[1]; measured here: combination with BGB IC20, at 0.005 µM",9.92%
same,inhibition,"[1]; measured here: combination with BGB IC40, at 0.005 µM",-8.03%
same,inhibition,[1]; [16],-6.95%
same,inhibition,"[1]; measured here: combination with cisplatin, at 0.5 µM, stronger effect = higher value",-37.4%
same,inhibition,"[1]; measured here: combination with cisplatin, at 5 µM, stronger effect = higher value",-29.2%
same,inhibition,"[2]; BGB combo, at 5 µM",-13.1%
same,inhibition,[2]; at 0.5 µM,-12.8% (inactive)
same,inhibition,"[2]; cisplatin combo, at 5 µM",28.2%
same,inhibition,[2]; [17],-14.6%
same,inhibition,[2]; [18],-19.6%
same,inhibition,"[2]; single agent, at 5 µM",44.3%
same,inhibition,"[3]; BGB IC20 combo, at 0.005 µM",-10.7%
same,inhibition,"[3]; BGB IC40 combo, at 0.005 µM",-50.8%
same,inhibition,"[3]; BGB IC40 combo, at 0.05 µM",-43.2%
same,inhibition,[3]; at 0.5 µM,-25.3% (inactive)
same,inhibition,"[3]; cisplatin combo, at 0.05 µM",-48.9%
same,inhibition,"[3]; cisplatin combo, at 0.5 µM",-42.4%
same,inhibition,"[3]; cisplatin combo, at 5 µM",-33%
same,inhibition,"[3]; measured here: 5 uM single agent, at 5 µM",-12.1%
same,inhibition,[4]; at 0.5 µM,-17.8% (inactive)
same,inhibition,[4]; [16],-23.5%
same,inhibition,[4]; [19],-55.4%
same,inhibition,[4]; [20],-54.7%
same,inhibition,[5]; at 0.5 µM,-22% (inactive)
same,inhibition,"[5]; measured here: with BGB IC20, at 0.5 µM",-26.2%
same,inhibition,"[5]; measured here: with BGB IC20, at 5 µM",-8.36%
same,inhibition,"[5]; measured here: with cisplatin IC20, at 0.5 µM",-25.1%
same,inhibition,"[5]; measured here: with cisplatin IC20, at 5 µM",8.74%
same,inhibition,"[5]; single agent, at 5 µM",31.7%
same,inhibition,[6]; at 0.5 µM,-34.1% (inactive)
same,inhibition,"[6]; measured here: combination with BGB at IC20, at 0.5 µM",-52.1%
same,inhibition,"[6]; measured here: combination with cisplatin at IC20, at 0.5 µM",-0.058%
same,inhibition,[7]; at 0.5 µM,-5.6% (inactive)
same,inhibition,"[7]; measured here: combo with BGB at IC20, at 0.5 µM",-17.4%
same,inhibition,"[7]; measured here: combo with cisplatin at IC20, at 0.5 µM",6.18%
same,inhibition,[8]; at 0.5 µM,-3.23% (inactive)
same,inhibition,"[8]; measured here: inhibition with BGB combination, at 0.05 µM",2.85%
same,inhibition,"[8]; measured here: inhibition with cisplatin combination, at 0.05 µM",-19.1%
same,inhibition,[9]; at 0.5 µM,-4.32% (inactive)
same,inhibition,[9]; [19],-10.3%
same,inhibition,[9]; [20],-4.18%
same,inhibition,[10]; at 0.5 µM,13.9% (inactive)
same,inhibition,"[10]; measured here: BGB combination, at 0.5 µM",-2.85%
same,inhibition,"[10]; measured here: BGB combination, at 5 µM",-6.33%
same,inhibition,"[10]; measured here: cisplatin combination, at 0.5 µM",15.6%
same,inhibition,"[10]; measured here: cisplatin combination, at 5 µM",32.2%
same,inhibition,"[11]; BGB combination, concentration series, at 5 µM",-5.8%
same,inhibition,[11]; at 0.5 µM,0.96% (inactive)
same,inhibition,"[11]; cisplatin combination, concentration series, at 5 µM",23.7%
same,inhibition,[12]; at 0.5 µM,-10.9% (inactive)
same,inhibition,"[12]; measured here: combo with BGB IC20, at 0.5 µM",-10.9%
same,inhibition,"[12]; measured here: combo with cisplatin IC20, at 0.5 µM",-15.8%
same,inhibition,[13]; at 0.5 µM,-8.13% (inactive)
same,inhibition,"[13]; cisplatin combination, at 0.5 µM",-15.8%
same,inhibition,"[13]; cisplatin combination, at 5 µM",-1.06%
same,inhibition,"[13]; measured here: BGB IC40 combination 0.05 uM, at 0.05 µM",4.73%
same,inhibition,"[13]; single agent, at 5 µM",-30.1%
same,inhibition,[14]; at 0.5 µM,-4.94% (inactive)
same,inhibition,"[14]; cisplatin combo, at 5 µM",-39.1%
same,inhibition,"[14]; measured here: BGB IC40 combination, at 0.05 µM",-13.7%
same,inhibition,[14]; [19],-10.1%
same,inhibition,"[14]; single agent, at 5 µM",-43.2%
same,inhibition,[15]; at 0.5 µM,-29.8% (inactive)
same,inhibition,[15]; [17],-55.3%
same,inhibition,[15]; [18],-17%
same,inhibition,"[15]; single agent, at 0.05 µM",-35.4%
same,inhibition,"[15]; single agent, at 5 µM",30.1%

# Reference: PubChem BioAssay
